# Test results published in PubChem BioAssay AID743279 (National Center for Advancing Translational Sciences (NCATS), 2014).
# The campaign covered roughly 360,000 compounds. About 17,000 (4.7%) were called active. Roughly 5% stayed inconclusive and do not appear here. No stated cut-off is given here; in the data, active means activity change below about -50%; inconclusive means mostly about -30% to -49%; inactive means weaker than that. The list comes from a sample in which actives are over-represented; it also holds similar structures and randomly drawn compounds.
# Experiment: qHTS for Inhibitors of Inflammasome Signaling: IL-1-beta AlphaLISA Primary Screen
# Conditions: THP-1 LPS/ATP IL-1B secretion, 16 h; at 57.5 µM, active compounds read low
# Description: Inflammasomes are a set of intracellular multi-protein complexes that enable autocatalytic activation of inflammatory caspases and drive the innate immune response to counter harmful agents. […] A qHTS assay, based on AlphaLISA technology, was developed to screen the Molecular Libraries Small Molecule Repository (MLSMR) to look for novel inflammasome inhibitors. The assay detects IL-1B using AlphaLISA anti-IL-1B acceptor and donor beads. A decreased emission signal, indicating reduced IL-1B secretion, is the desired outcome for this assay. NIH Chemical Genomics Center [NCGC] NIH Molecular Libraries Probe Centers Network [MLPCN] MLPCN Grant: MH095513 Assay Provider: Shyam Biswal Ph.D., Johns Hopkins University Immunity. 2012 Jul 27;37(1):85-95. PMID: 22819042 [2] Curr Pharm Des. 2012;18(16):2320-8. PMID: 22390695
# Three microliters containing 3000 THP-1 cells were dispensed into the wells of solid, white, tissue culture treated Greiner 1,536-well plates. Library compounds and positive control, Glyburide, were pin-transferred (23 nL) by a Kalypsys pin-tool equipped with a 1,536-pin array, resulting in final compound concentration ranges of 2.5 nM to 57.5 uM. After 1 hr of cell culture incubation (37 °C, 5% CO2), 1 microL of 1 microg/mL lipopolysaccharide (250 ng/mL, final) and 5 mM ATP (1.25 mM, final) were added to stimulate the cells. After 16 hr of cell culture incubation with the compounds, 1.5 uL of anti-IL-1B acceptor beads (6 ug/mL, final) and biotinylated antibody (0.6 nM, final) were added to the plate, followed by a 1 hr incubation at ambient temperature. To detect the secreted IL-1B, 1.5 uL of AlphaLISA SA-Donor beads (24 ug/mL, final) were added, followed by 30 min of incubation in the dark at ambient temperature. The AlphaLISA signal was read by a PerkinElmer EnVision plate reader with an ultrasensitive luminescence detector and 1536 Plate HTS AlphaScreen aperture (excitation of 680nm and emission of 615nm).
# On the % scale 0 is the no-effect control and ±100 the full control effect.
row,Compound,activity change
1,COc1ccc(C2CC(c3cccs3)=NN2C(=O)CSc2nncs2)cc1OC (stereo not given),-14.9% (inactive)
2,O=C(NCc1ccccc1)C1c2ccccc2OCC(=O)N1C1CC1 (stereo not given),-1.49% (inactive)
3,CCOC(=O)CNC(=O)N1c2ccccc2Sc2ccccc21,-21% (inactive)
4,C[C@@H]1CN([C@H](C)CO)C(=O)CCCn2cc(nn2)CO[C@H]1CN(C)S(C)(=O)=O,-20.6% (inactive)
5,CCOc1cc(C(=O)O)ccc1OCCOc1ccccc1,4.78% (inactive)
6,Cc1ccc(SCC(=O)N2CCN(c3ccc(F)cc3)CC2)cc1,-12.4% (inactive)
7,CCOC(=O)N1CCC(N2Cc3cccc(C(=O)Nc4c(C)cccc4CC)c3C2=O)CC1,-55.1% (active)
8,CC1=C(N2CCN(c3ncccn3)CC2)CCC1=O,8.92% (inactive)
9,Cc1ccc(C)c(S(=O)(=O)N2CCN(c3ncnc4sccc34)CC2)c1,-53.3% (active)
10,COc1ccc(C=C2CCC3C(CCCC34OCCO4)C2=O)cc1 (stereo not given),-24.6% (inactive)
11,Cc1cccc(C)c1N1CCN(S(=O)(=O)N2CCOCC2)CC1,0% (inactive)
12,COc1ccccc1NC(=O)C(C)OC(=O)CC1CCCC1 (stereo not given),23.8% (inactive)
13,Cc1cc2nc(-c3ccc(F)cc3)c(Cc3ccsc3)n2c(C)c1Br,14% (inactive)
14,CCNC(=O)C1(C)CCN(C(=O)c2ccccc2)C1 (stereo not given),26.9% (inactive)
15,CNc1nc(=O)n(C2CCCO2)cc1C (stereo not given),-1.08% (inactive)
16,C[C@H](CO)N1C[C@H](C)[C@@H](CN(C)C(=O)C2CCCCC2)OCc2cnnn2CCCC1=O,2.8% (inactive)
17,CNS(=O)(=O)c1cnccc1N1CCN(c2cccc(C)c2)CC1,-2.21% (inactive)
18,O=C1C(Sc2cccc(F)c2)=C[C@@]2(O)CC[C@@H](O)[C@]1(Sc1cccc(F)c1)[C@H]2O,8.29% (inactive)
19,CC12CCC(=O)N1C(C(=O)Nc1ccc(F)c(F)c1F)CS2 (stereo not given),6.07% (inactive)
20,c1ccc2c(c1)OC1OC2Oc2ccccc21,10.9% (inactive)
21,COc1ccc(CN2CCC(C)(Oc3cccc(F)c3)C2)c2ccccc12 (stereo not given),6.61% (inactive)
22,CCCCN1C(=O)C(CC(=O)NCc2cccs2)CC(C(=O)N2CCCCCC2)=C1C (stereo not given),7% (inactive)
23,CCOc1ccc(C(=O)Nc2cccc(-c3ccc4nncn4n3)c2)cc1,0% (inactive)

row,Compound,activity change
1,O=C(NCC(=O)N1CCCC(C(F)(F)F)C1)c1ccccc1F (stereo not given),6.36% (inactive)
2,Cn1cccc1/C=N/NC(=O)c1ccc(OC(F)(F)C(F)F)cc1,81.3% (inactive)
3,CC(C)C1C(=O)N(Cc2cn(CCC3OCCO3)nn2)CCS(=O)(=O)N1Cc1ccc(-c2ccccc2C(F)(F)F)cc1 (stereo not given),-17.2% (inactive)
4,Cc1ccc(Cn2c(C)c3cnn(CC(=O)NCCN4CCOCC4)c(=O)c3c2C)cc1,-4.12% (inactive)
5,CC(C)C[C@@H]1Cc2[nH][nH]c(=O)c2[C@H](CCc2ccccc2)O1,-2.24% (inactive)
6,COc1ccc(CCNS(=O)(=O)c2cccc([N+](=O)[O-])c2)cc1,-12.5% (inactive)
7,CC1(C(=O)NS(=O)(=O)c2ccc3ccccc3c2)CCN1C(=O)C1(c2ccc(Cl)cc2)CCC1 (stereo not given),53.2% (inactive)
8,COc1ccc(NC(=O)N2CCCC(C(=O)Nc3ccccc3OC)C2)cc1 (stereo not given),-1.11% (inactive)
9,COc1ccccc1NC(=O)c1cc(Cl)nnc1Cl,-97.2% (active)
10,CCCCCCCCn1c2c(c(=N)c3c1CCC3)CCCC2,-89.8% (active)
11,COc1ccc(-c2cc(C(=O)N(C)CC(=O)Nc3ccccc3Cl)c3ccccc3n2)cc1OC,-52.1% (active)
12,COc1ccc(OC)c(CN2C(=O)CCC2(C)c2nnnn2Cc2ccccc2)c1 (stereo not given),0% (inactive)
13,OC[C@@H]1CN(Cc2ccc3c(c2)OCO3)C[C@H](n2cnc3c(NCc4ccco4)ncnc32)O1,0.259% (inactive)
14,CCOC(=O)C(NC(=O)CC(C)C)(Nc1sc2c(c1C(N)=O)CCCC2)C(F)(F)F (stereo not given),inactive
15,COc1ccccc1C(=O)NCCC(=O)NC1=NCCS1,22% (inactive)
16,CCc1oc(-c2ccc(OC)cc2)c(C(=O)OCCCCCO)c1C(C)OCCO (stereo not given),-1.94% (inactive)
17,COc1cccc(OCC(=O)NCCS(=O)(=O)N2CCN(c3ccccc3)CC2)c1,21% (inactive)
18,Cc1ccc(C(=O)N2CCCc3ccccc32)c(Cl)c1,64.5% (inactive)
19,CC(C)(O)C1=C[N+](=O)CC=C1,16.1% (inactive)
20,Cc1cc(/C=C2/SC(=O)N(CC(=O)N3CCCC3)C2=O)ccc1N1CCOCC1,-23.5% (inactive)
21,Oc1ccccc1-c1cc(-c2ccc(Cl)cc2)n[nH]1,-71.3% (active)
22,COc1ccc(-c2nn3c(-c4ccccc4)nnc3s2)cc1OC,-54.1% (active)
